Only some compounds are listed: those with a hit (about 1.4% of all), similar ones and a draw of the others.
GLS inh – inhibitors of human glutaminase (GLS) | O94925 | GLS enzymatic activity, qHTS titration | Potency, µM (series often up to 45.5 µM), for inactives: at the top dose activity change, negative = inhibition, most hits filed as inhibitors | 410,000 compounds, 0.21% hits | AID 624170; further: potency means the concentration at half of the fitted maximal effect
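Glutamate formation by hKGA was monitored fluorometrically using coupled glutamate oxidase, HRP and Amplex Red. Substrate was added as 1 mM L-glutamine solution; incubation was 30 min at RT after an initial read.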
mIDH1 inhibitor – blocks human mutant IDH1 R132H enzyme | O75874 | IDH1-R132H enzyme, NADPH consumption, diaphorase/resazurin fluorescence | Potency, µM (titrated, usually from 76.6 µM), for the others: at the top dose activity change, negative = inhibition, hits mostly inhibitors | 390,000 compounds, 0.093% hits | AID 602179; further: potency means the concentration at half of the fitted maximal effect; nearly all actives have a fitted effect of over 65% in size
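IDH1-R132H (0.5 ug/mL dispensed) in pH 7.5 Tris buffer was preincubated 30 min with compound, then given a substrate mix of 0.016 mM NADPH and 2 mM alpha-KG for 80 min at room temperature; remaining NADPH was read by diaphorase/resazurin fluorescence.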
TrxR1 substrate – is turned over as a substrate by rat TrxR1 | O89049 | purified TrxR1 substrate turnover, NADPH consumption readout | Potency, µM (top dose mostly 114 µM), inactives show at the top dose activity change, negative = substrate turnover | 390,000 compounds, 0.01% hits | AID 588456; further: potency means the concentration at half of the fitted maximal effect; nearly all actives have a fitted effect of over 50% in size
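Rat TrxR1, dispensed at 90 nM, was prereduced with 400 uM NADPH (final) for 5 min at ~22 deg C, then incubated with compound 15 min before 400 uM selenite. A first-read NADPH fluorescence drop versus no-compound background flagged substrates.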
PKM2 act – PKM2 (human) enzyme activation. P14618. 260,000 compounds, 0.34% hits. AID 1631. purified PKM2, Kinase-Glo ATP luminescence, activation; response scale: 0% is enzyme alone, no compound. Potency, µM (top dose mostly 57.5 µM), for the others: at the top dose activation, most hits filed as activators; further: potency means the concentration at half of the fitted maximal effect; nearly all actives have a fitted effect of over 55% in size
Target sequence (P14618 whole entry, looked up): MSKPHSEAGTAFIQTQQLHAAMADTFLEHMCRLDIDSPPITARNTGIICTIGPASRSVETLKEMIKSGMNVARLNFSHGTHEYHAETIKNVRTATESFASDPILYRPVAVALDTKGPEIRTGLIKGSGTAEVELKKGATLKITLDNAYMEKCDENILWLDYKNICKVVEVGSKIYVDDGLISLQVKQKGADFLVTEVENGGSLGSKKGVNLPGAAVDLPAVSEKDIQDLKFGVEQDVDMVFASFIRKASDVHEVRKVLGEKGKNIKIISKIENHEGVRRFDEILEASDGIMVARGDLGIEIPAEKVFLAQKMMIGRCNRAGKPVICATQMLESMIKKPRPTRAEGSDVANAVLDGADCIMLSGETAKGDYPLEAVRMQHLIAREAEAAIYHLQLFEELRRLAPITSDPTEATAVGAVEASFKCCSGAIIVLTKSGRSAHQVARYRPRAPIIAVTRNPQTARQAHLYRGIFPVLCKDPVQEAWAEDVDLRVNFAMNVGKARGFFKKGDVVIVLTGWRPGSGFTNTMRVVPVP
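ATP formation by purified human PK-M2, quantified via coupled luciferase luminescence after 1 h at room temperature with 0.1 mM ADP and 0.5 mM PEP final.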
LDHA inh – LDHA (human) enzyme inhibition; P00338; purified LDHA, NADH/diaphorase-resazurin fluorescence; active compounds read low; activity change, % (values are at about 110 or 230 µM); 480,000 compounds, 0.15% hits; AID 1347041; in the data active means activity change below about -30%; inconclusive means mostly about -25% to -30%;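 further: plate controls were DMSO wells for no effect and wells without enzyme for full effect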
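LDH5 2 nM; NADH 0.06 mM, pyruvate 0.2 mM; 200 mM Tris pH 7.4, EDTA, Tween-20; 5 min RT. Detection: diaphorase 0.133 mg/mL + resazurin 37 µM, fluorescence ex540/em590 at 0 and 20 min; normalized to enzyme-free and DMSO wells.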
TrxR1 inh – rat TrxR1 inhibition; O89049; recombinant rTrxR1, NADPH fluorescence consumption, selenite substrate; Potency, µM (doses to about 114 µM), for the others: at the top dose activity change, negative = inhibition, most hits filed as inhibitors; 390,000 compounds, 1% hits; further: potency means the concentration at half of the fitted maximal effect; nearly all actives have a fitted effect of over 65% in size
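Rat TrxR1 (90 nM in the dispensed reagent) was pre-reduced with 400 uM NADPH for 5 min at room temperature, then incubated with compound for 15 min. After 400 uM selenite was added, NADPH fluorescence (Ex 340/Em 450 nm) was followed for 8 min.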
An asterisk follows results filed as active; ? = inconclusive; . = not tested or not shown; ! = not confirmed by another sample; [ ] = another dose, or the depositor's remark. Unless noted, the call rests on the fitted dose curve; in most records, active means well fitted curve in the direction sought with a large enough effect; inconclusive means small, poorly fitted or top-dose-only effect, or another doubt; inactive means no such curve, though single readings can be large; an effect the other way counts as inactive or inconclusive. Unless noted, on the % scale 0 is the no-effect control and ±100 the full control effect.

SMILES | GLS inh | mIDH1 inhibitor | TrxR1 substrate | PKM2 act | LDHA inh | TrxR1 inh
CC(C)C(O)(C(=O)NNc1ccccc1)C(C)C | 13µM* | 4% | 4%[57.1 µM] | -1% | -1 | 1%[57.1 µM]
NNC(=O)c1cc2c(ccc3ccccc32)o1 | 22µM* | 15% | 3%[57.1 µM] | 9% | -7 | 6%[57.1 µM]
CCOc1cccc(C2c3c(-c4ccccc4O)n[nH]c3C(=O)N2Cc2ccncc2)c1 (stereo not given) | . | . | . | . | -1 | .
O=C(O)C(c1c[nH]c2cc(Cl)ccc12)N1CCN(C(c2ccccc2)c2ccccc2)CC1 (stereo not given) | . | . | . | . | -9 | .
Cn1cnc([N+](=O)[O-])c1Cl | 4% | 3% | 4%[57.1 µM] | -2% | -10 | ?
COc1ccc(C(C)=O)cc1CSCc1coc(-c2ccc(C)cc2C)n1 | . | . | . | . | -4 | .
NC(=O)N/N=C/c1ccc([N+](=O)[O-])o1 | -16% | 13% | -15% | . | 2 | 7.1µM*
Cc1cccc(-n2c(SCC(=O)NCc3ccco3)nnc2-c2ccco2)c1 | 4% | -1% | 9% | -1% | -4 | -16%[57.1 µM]
Cn1c(Sc2ncnc3sccc23)nnc1-c1ccc(F)cc1 | . | . | . | . | -13 | .
Cc1ccc2cc(CN(C)S(C)(=O)=O)c(=O)[nH]c2c1 | 0% | 20% | 10% | 7% | 0 | 12%[57.1 µM]
CCCCn1c(=O)c2ccccc2n2c(=S)[nH]nc12 | 13µM* | -2% | 4%[57.1 µM] | -9% | 1 | ?
Cn1cnc([N+](=O)[O-])c1Oc1ccccc1 | -3% | 6% | 0% | -8% | -2 | 45µM*
Cn1c2cc(Br)sc2c2cnn(Cc3c(F)cccc3Cl)c(=O)c21 | 6% | . | -3% | . | -5 | 7%
COc1ccccc1Cn1c(=S)[nH]c2cc(C(=O)NCCN(C)C)ccc2c1=O | 10µM* | 2% | -11%[57.1 µM] | . | 3 | -16%
COc1cc(NC(=O)CSc2nnc3c(n2)[nH]c2ccc(OC)cc23)cc(OC)c1 | . | . | -7% | . | -3 | -2%
CC1(C)CC(=O)C2=C(C1)N(c1ccccc1)C(N)=C(C#N)C2c1ccccc1 (stereo not given) | 32% | -2% | 1%[57.1 µM] | 1% | -4 | -24%[57.1 µM]
O=C(O)Cc1ccc2nc[nH]c2c1 | . | . | . | . | 6 | .
O=[N+]([O-])c1c(Nc2cccc(Cl)c2Cl)cc(Cl)c2nonc12 | . | . | . | . | 16 | .
Cn1cccc1CNC(=O)Nc1ccccc1 | 3% | 13% | 3%[57.1 µM] | -3% | -1 | 9%[57.1 µM]
CC(=O)O[C@]1(C(C)=O)CC[C@H]2[C@@H]3C[C@H](C)C4=CC(=O)CC[C@]4(C)[C@H]3CC[C@@]21C | -6% | 16% | 0% | -1% | 7 | 9%
O=[N+]([O-])c1ccc(S(=O)Cc2ccccc2)c([N+](=O)[O-])c1 (stereo not given) | -1% | -5% | 13%[57.1 µM] | . | 18 | ?
O=c1c(CN2CCN(Cc3ccccc3)CC2)coc2ccc(Cl)cc12 | 2% | 3% | 13% | -4% | -5 | 22µM*
COc1ccc(CN(C)[C@H]2C[C@H]3c4[nH]c5ccccc5c4CCN3C[C@H]2[C@H](C)O)cc1 | 0% | -7% | . | . | -30* | .
COC(=O)C1=C(C)N(Cc2ccccc2)C(=O)/C1=C\c1ccco1 | -6% | 0% | 11% | 19% | 5 | 50µM*
O=C1CN(CC(=O)N2CCCCC2)c2ccccc2O1 | 19% | 5% | 0% | -1% | 32 | 25µM*
SMILES | GLS inh | mIDH1 inhibitor | TrxR1 substrate | PKM2 act | LDHA inh | TrxR1 inh
CC(=O)CC[N+](C)(C)C | 14% | -1% | -2% | . | -21 | 2.2µM*
CN(C)CCCN(C(=O)CCOc1ccccc1)c1nc2ccc(F)cc2s1 | -8% | 5% | -3% | 0% | -8 | 0.63µM*
O=C(CCS(=O)(=O)c1ccccc1)N(CCCN1CCOCC1)c1nc2ccccc2s1 | 3% | 3% | -1% | . | -5 | 14µM*
O=C(O)c1cc(/C=C/C(=O)c2cc(F)ccc2O)c2c(c1)COCO2 | ? | -5% | -11% | 8% | -1 | 45µM*
Cc1cccc(Nc2n[nH]c(=S)s2)c1C | 104% | -4% | 2% | -25% | 0 | ?
CCN(CC(O)COCCC12CC3CC(CC(C3)C1)C2)C1CCCCC1 (stereo not given) | . | . | . | . | 8 | .
CC(C)C[C@@H](C)C(=O)N(Cc1ccccc1)c1ccccc1 | -8% | 12% | -3%[57.1 µM] | . | -1 | 6%[57.1 µM]
O=C(COC(=O)c1ccc([N+](=O)[O-])o1)Nc1ccc(F)cc1 | 1% | 9% | 0% | . | -1 | 25µM*
Cc1ccc(NC(=O)CN2CCCN(S(=O)(=O)c3ccc(Br)s3)CC2)cc1 | 1% | 2% | -9% | 6% | 0 | 71µM*
COc1ccc(Cl)cc1NC(=O)c1c(NCc2ccc(C)o2)sc2c1CCCCC2 | ? | 8% | 9%[57.1 µM] | . | 9 | ?
Cc1ccccc1C(=O)NNC(=S)Nc1cccc(C(F)(F)F)c1 | 18µM* | 8% | 8%[57.1 µM] | 9% | -2 | ?
CCC1CCC(C(=O)Nc2ccc3ccccc3c2)CC1 (stereo not given) | . | . | . | . | 10 | .
Cc1cc2c(cc1S(=O)(=O)Nc1cccc(F)c1)n(C)c(=O)c(=O)n2C | 10% | 11% | 2% | 2µM* | -5 | 25%
COc1cccc(CN(C(=O)/C=C/c2ccco2)C2CCS(=O)(=O)C2)c1 (stereo not given) | -5% | -7% | 2% | . | -1 | 13µM*
CC(=O)N(C)c1ccc(/C=C2\C=Cc3ccccc32)cc1 | . | . | -4% | . | 6 | ?
O=C(CN1c2ccccc2Sc2ccccc21)NNC(=S)Nc1ccc(Cl)cc1 | 16µM* | -3% | 9%[57.1 µM] | 1% | -11 | -15%[57.1 µM]
CC1=C/C(=N\NC(=S)Nc2ccccc2C)CC1 | . | . | . | . | 1 | .
CC(C)(C)c1ccc(S(=O)(=O)c2cnc(SCC(=O)Nc3ccc(F)c(Cl)c3)[nH]c2=O)cc1 | 2% | ? | 7%[0.457 µM] | . | -49* | 6%
O=C(O)CNS(=O)(=O)c1ccc2c(c1)C(=O)c1cc(S(=O)(=O)NCC(=O)O)ccc1-2 | -5% | -3% | 3% | -3%[11.5 µM] | -1 | 22%
CC(C)c1cccc(NC(=O)CC2(C(=O)O)CCCCC2)c1 | . | . | . | . | 3 | .
CC(=O)Nc1ccc(S(=O)(=O)Nc2ccc(Cc3ccncc3)cc2)cc1 | 6% | 2% | 0% | 0% | -16 | 16%
CCS(=O)(=O)c1ncc(Cl)c(C(=O)Nc2ccc(C)cc2)n1 | 0% | -6% | 8% | -1%[11.5 µM] | -2 | ?
CC(C)(C)c1ccc(-c2nc(SCCOc3ccc(Cl)cc3)n3[nH]c(=O)cc3n2)cc1 | ? | 0% | 15%[57.1 µM] | . | 4 | 24%[57.1 µM]
C=C1CCC2C(C)(C)[C@H](O)CC[C@@]2(C)[C@@H]1COc1cc(=O)oc2ccccc12 (stereo not given in full) | 8% | 8% | -13% | 1% | 5 | -8%

High-throughput results (PubChem BioAssay)
